Assay [1] is described as follows: ATG_PBREM_CIS: Attagene CIS-FACTORIAL HepG2 Assay for human Phenobarbital-responsive Enhancer Module (PBREM) (AID 2282955). As to conditions: HepG2 PBREM cis-reporter, Attagene multiplexed transcription; actives raise or lower the signal. In outline:
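Transfected liver-derived HepG2 cells exposed 24 h; PBREM reporter transcript quantified via RT-PCR and capillary electrophoresis, with activity in either direction referenced to DMSO.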

Assay [2] has as its target Paired box protein Pax-6 (Homo sapiens) (UniProt P26367). In words: ATG_Pax6_CIS: Attagene CIS-FACTORIAL HepG2 Assay for human Paired Box 6 (PAX6) (AID 2282956). As to conditions: HepG2 CIS-FACTORIAL PAX6 reporter transcription, RNA readout; actives raise or lower the signal. In outline: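 Values derive from bidirectional curve fitting of reporter mRNA signal relative to DMSO. HepG2 cells bearing transfected cis-regulated MRTUs were exposed for 24 h; transcripts were read by RT-PCR and capillary electrophoresis.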

The nature of assay [3]: ATG_PXRE_CIS: Attagene CIS-FACTORIAL HepG2 Assay for human Pregnane X Receptor Element (PXRE) (AID 2282957). The settings on record: HepG2 Attagene CIS-FACTORIAL PXRE reporter, mRNA; actives raise or lower the signal. In outline:
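Endogenous transcription factor activity in HepG2 was gauged through induction of reporter mRNA driven by a cis-regulating promoter element, sampled 24 h post-treatment. Activity was fitted in both directions against DMSO negative control.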

Assay [4] in a line: ATG_PPRE_CIS: Attagene CIS-FACTORIAL HepG2 Assay for human Peroxisome Proliferator-activated Response Element (PPRE) (AID 2282958). As to conditions: HepG2 PPRE cis-element reporter, Attagene transcription factor profiling; actives raise or lower the signal. In outline:
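Measured endpoint: PPRE-controlled reporter mRNA, detected by RT-PCR and capillary electrophoresis fluorescence, from transiently transfected HepG2 cells 24 h after dosing. Curves fitted in both directions using DMSO baseline.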

Assay [5] in a line: ATG_RORE_CIS: Attagene CIS-FACTORIAL HepG2 Assay for human RAR-related Orphan Receptor Element (RORE) (AID 2282959). As to conditions: HepG2 Attagene cis-factorial RORE reporter, mRNA; actives raise or lower the signal. In outline:
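Transiently transfected HepG2 reporter cells were treated 24 h. Reporter transcripts were detected by RT-PCR and capillary electrophoresis, with bidirectional fitting against DMSO.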

The nature of assay [6]: ATG_Sox_CIS: Attagene CIS-FACTORIAL HepG2 Assay for human SRY-box transcription factor (SOX) (AID 2282960). As to conditions: HepG2 Attagene cis-factorial SOX reporter, mRNA; actives raise or lower the signal. In outline:
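Gain- or loss-of-signal endpoint, fitted bidirectionally with DMSO as negative control. Based on reporter mRNA from transfected HepG2 cells harvested 24 h post-treatment and quantified via RT-PCR and capillary electrophoresis.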

For assay [7], the target named is Transcription factor Sp1 (Homo sapiens) (UniProt P08047). Briefly: ATG_Sp1_CIS: Attagene CIS-FACTORIAL HepG2 Assay for human Specificity Protein 1 (Sp1) (AID 2282961). The settings on record: HepG2 Sp1 cis-reporter transcription, actives raise or lower the signal. The gist of the method:
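Endpoint reflects endogenous Sp1 transcriptional activity, not an exogenous fusion protein: HepG2 cells with transfected cis-regulated reporters, 24 h dosing, RT-PCR/capillary electrophoresis mRNA read-out, DMSO-normalised bidirectional fit.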

Assay [8] in a line: ATG_SREBP_CIS: Attagene CIS-FACTORIAL HepG2 Assay for human Sterol Regulatory Element Binding (SREBP) (AID 2282962). As to conditions: HepG2 Attagene cis-factorial SREBP reporter, mRNA; actives raise or lower the signal. The gist of the method: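 Values derive from bidirectional curve fitting with DMSO as baseline. The underlying measurement is reporter mRNA from cis-element-regulated units in transiently transfected HepG2, quantified by RT-PCR and capillary electrophoresis after 24 h exposure.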

In assay [9] the target is Signal transducer and activator of transcription 3 (Homo sapiens) (UniProt P40763). Briefly: ATG_STAT3_CIS: Attagene CIS-FACTORIAL HepG2 Assay for human Signal Transducer and Activator of Transcription 3 (STAT3) (AID 2282963). As to conditions: HepG2, Attagene cis-factorial STAT3 reporter transcription; actives raise or lower the signal. The gist of the method:
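Cis-factorial format: endogenous transcription factors in HepG2 drive transfected reporter units. After 24 h treatment, reporter RNA was reverse-transcribed, amplified, FAM-labelled and HpaI-digested before CE analysis; activity scored in both directions against DMSO.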

The nature of assay [10]: ATG_TA_CIS: Attagene CIS-FACTORIAL HepG2 Assay for human TA Basal Promoter (AID 2282964). As to conditions: HepG2 Attagene CIS-factorial TA basal promoter reporter; actives raise or lower the signal. In outline:
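Read-out: fluorescent reporter-transcript fragments resolved by capillary electrophoresis after RT-PCR and HpaI digestion. Source: HepG2 cells carrying transiently transfected multi-reporter cis constructs, treated 24 h. Endpoint fitted bidirectionally relative to DMSO.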

The nature of assay [11]: ATG_TAL_CIS: Attagene CIS-FACTORIAL HepG2 Assay for human TAL Basal Promoter (AID 2282966).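 Also: background control endpoint measuring basal TAL promoter reporter mRNA not a specific factor.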 As to conditions: HepG2 Attagene cis-factorial TAL promoter reporter; actives raise or lower the signal. The gist of the method:
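Endogenous transcription-factor activity is sensed in HepG2 cells through transfected cis-promoter reporter constructs. After 24 h dosing, reporter transcripts are quantified by RT-PCR and capillary electrophoresis. Gain or loss of signal is fitted relative to DMSO.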

The nature of assay [12]: ATG_TGFb_CIS: Attagene CIS-FACTORIAL HepG2 Assay for human Transforming Growth Factor (TGF) (AID 2282967). The settings on record: HepG2 Attagene CIS TGFb reporter, mRNA transcription; actives raise or lower the signal. In outline:
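Transient MRTU transfection of HepG2 (FuGene 6). Dose 24 h. TriZol RNA, oligo(dT) RT, PCR, 6-FAM primer extension, HpaI cut, CE. Bidirectional fit, DMSO = baseline.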

Assay [13] is described as follows: ATG_VDRE_CIS: Attagene CIS-FACTORIAL HepG2 Assay for human Vitamin D Receptor Element (VDRE) (AID 2282968). As to conditions: HepG2 VDRE cis-reporter transcription, actives raise or lower the signal. The gist of the method: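 Measures endogenous factor activity through cis-element-driven reporter transcripts in transiently transfected HepG2. Cells are treated 24 h; reporter mRNA is quantified by RT-PCR and capillary electrophoresis; fitting is bidirectional.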

Assay [14] addresses Estrogen receptor (Homo sapiens) (UniProt P03372). Briefly: ATG_ERa_TRANS: Attagene TRANS-FACTORIAL HepG2 Assay for human Estrogen Receptor alpha (ERa) (AID 2282970; active = hit-call score of the fitted dose curve at least 0.9, where 1 is the maximum). As to conditions: HepG2 Attagene TRANS ERa GAL4 reporter, mRNA. In outline: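 Transfected HepG2 cells carrying GAL4-UAS-driven reporter units were dosed for 24 hours. Total RNA was reverse-transcribed, reporter sequences PCR-amplified, FAM-labelled, HpaI-digested and resolved by capillary electrophoresis. Increases over DMSO control defined activity.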

Assay [15] concerns the target Steroid hormone receptor ERR1 (Homo sapiens) (UniProt P11474). In words: ATG_ERRa_TRANS: Attagene TRANS-FACTORIAL HepG2 Assay for human Estrogen-Related Receptor alpha (ERRa) (AID 2282971; active = hit-call score of the fitted dose curve at least 0.9, where 1 is the maximum). The settings on record: HepG2 Attagene TRANS reporter, ERRa transactivation. The gist of the method:
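HepG2 cells were transiently transfected with multiple GAL4-UAS reporter units, then dosed with compound for 24 h. Total RNA was reverse-transcribed, reporter cDNA PCR-amplified and fluorescently labelled, and fragments resolved by capillary electrophoresis; induction was compared with DMSO.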

The target in assay [16] is X-box-binding protein 1 (Homo sapiens) (UniProt P17861). In words: ATG_Xbp1_CIS: Attagene CIS-FACTORIAL HepG2 Assay for human X-box Binding Protein 1 (XBP1) (AID 2282972). As to conditions: HepG2 XBP1 cis-element reporter, Attagene multiplex; actives raise or lower the signal. In outline: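 Human hepatoma HepG2, cis-element reporter system, 24 h treatment; mRNA quantified by RT-PCR/CE fluorescence; fit relative to DMSO.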

Assay [17] is described as follows: ATG_M_19_TRANS: Attagene TRANS-FACTORIAL HepG2 Assay for M19 Transcription Factor (Internal Marker) (AID 2282974; active = hit-call score of the fitted dose curve at least 0.9, where 1 is the maximum). As to conditions: HepG2 Attagene TRANS-FACTORIAL M19 internal marker reporter. In outline: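 Using RT-PCR and capillary electrophoresis, reporter mRNA from transiently transfected human HepG2 cells was quantified following 24 h exposure; activity was fitted in the positive direction against DMSO.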

Assay [18] is described as follows: ATG_GAL4_TRANS: Attagene TRANS-FACTORIAL HepG2 Assay for GAL4 (Internal Marker) (AID 2282976; active = hit-call score of the fitted dose curve at least 0.9, where 1 is the maximum). As to conditions: HepG2 Attagene TRANS GAL4 internal marker reporter. The gist of the method: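 Fluorescence from capillary electrophoresis of labelled RT-PCR products quantifies reporter mRNA induction after 24 h dosing of HepG2 cells carrying transfected GAL4-UAS reporter transcription units. Vehicle DMSO serves as baseline.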

Assay [19] in a line: ATG_TCF_b_cat_CIS: Attagene CIS-FACTORIAL HepG2 Assay for human T-Cell-Factor with beta-catenin (TCF/b-cat) (AID 2282965). As to conditions: HepG2 TCF/beta-catenin cis-reporter transcription, actives raise or lower the signal. The gist of the method:
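Endogenous TCF/LEF activity read as reporter transcript level via RT-PCR and capillary electrophoresis fluorescence in transfected HepG2, 24 h exposure; gain or loss of signal fitted against DMSO controls.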

Assay [20] has as its target Nuclear receptor subfamily 1 group I member 3 (Homo sapiens) (UniProt Q14994). In words: ATG_CAR_TRANS: Attagene TRANS-FACTORIAL HepG2 Assay for human Constitutive Androstane Receptor (CAR) (AID 2282969; active = hit-call score of the fitted dose curve at least 0.9, where 1 is the maximum;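 also: activators raise reporter mRNA above DMSO so AC50 marks induction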). The settings on record: HepG2 Attagene TRANS-FACTORIAL CAR reporter. In outline: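 Signal is reporter mRNA induction relative to DMSO, measured 24 h after dosing by RT-PCR with fluorescent primer extension and capillary electrophoresis. Human HepG2 liver cells carried transiently transfected chimeric NR-Gal4/GAL4-UAS reporter constructs.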

Results filed as inconclusive are left out. Calls of active or inactive are those of the source. The calls were made as follows, unless noted: active = hit-call score of the fitted dose curve at least 0.9, where 1 is the maximum; inactive = score below 0.9.

Sequence of Nuclear receptor subfamily 1 group I member 3 (Homo sapiens) (Q14994 whole entry, looked up, the tested form may be a part): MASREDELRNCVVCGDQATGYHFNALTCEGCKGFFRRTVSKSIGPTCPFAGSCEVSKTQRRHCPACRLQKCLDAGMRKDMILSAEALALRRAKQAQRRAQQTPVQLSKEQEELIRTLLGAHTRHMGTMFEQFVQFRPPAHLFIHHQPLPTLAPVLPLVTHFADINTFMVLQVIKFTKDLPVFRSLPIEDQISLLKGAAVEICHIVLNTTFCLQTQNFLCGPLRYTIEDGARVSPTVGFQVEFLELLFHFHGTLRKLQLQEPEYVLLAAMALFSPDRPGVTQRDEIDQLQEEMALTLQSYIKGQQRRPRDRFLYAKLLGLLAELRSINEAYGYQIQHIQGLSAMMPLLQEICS
Sequence of X-box-binding protein 1 (Homo sapiens) (P17861 whole entry, looked up): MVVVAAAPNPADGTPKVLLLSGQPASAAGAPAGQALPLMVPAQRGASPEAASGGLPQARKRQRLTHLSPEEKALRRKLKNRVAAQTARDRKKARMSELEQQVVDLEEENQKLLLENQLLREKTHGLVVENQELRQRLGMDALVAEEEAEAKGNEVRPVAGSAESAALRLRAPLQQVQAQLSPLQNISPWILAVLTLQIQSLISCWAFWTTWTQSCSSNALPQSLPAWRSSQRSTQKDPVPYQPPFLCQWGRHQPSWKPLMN
Sequence of Paired box protein Pax-6 (Homo sapiens) (P26367 whole entry, looked up): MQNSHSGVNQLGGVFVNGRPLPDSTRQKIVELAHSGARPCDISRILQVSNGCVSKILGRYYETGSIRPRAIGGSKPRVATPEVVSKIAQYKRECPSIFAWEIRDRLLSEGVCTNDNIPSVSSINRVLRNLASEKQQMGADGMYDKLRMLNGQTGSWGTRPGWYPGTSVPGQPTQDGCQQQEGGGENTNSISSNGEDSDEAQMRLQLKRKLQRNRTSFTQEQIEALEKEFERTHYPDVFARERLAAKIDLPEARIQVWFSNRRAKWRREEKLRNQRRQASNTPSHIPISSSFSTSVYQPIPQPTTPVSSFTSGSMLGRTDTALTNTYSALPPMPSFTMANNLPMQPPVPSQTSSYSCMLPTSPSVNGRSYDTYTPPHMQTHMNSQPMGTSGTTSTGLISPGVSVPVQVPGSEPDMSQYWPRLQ
Sequence of Estrogen receptor (Homo sapiens) (P03372 whole entry, looked up, the tested form may be a part): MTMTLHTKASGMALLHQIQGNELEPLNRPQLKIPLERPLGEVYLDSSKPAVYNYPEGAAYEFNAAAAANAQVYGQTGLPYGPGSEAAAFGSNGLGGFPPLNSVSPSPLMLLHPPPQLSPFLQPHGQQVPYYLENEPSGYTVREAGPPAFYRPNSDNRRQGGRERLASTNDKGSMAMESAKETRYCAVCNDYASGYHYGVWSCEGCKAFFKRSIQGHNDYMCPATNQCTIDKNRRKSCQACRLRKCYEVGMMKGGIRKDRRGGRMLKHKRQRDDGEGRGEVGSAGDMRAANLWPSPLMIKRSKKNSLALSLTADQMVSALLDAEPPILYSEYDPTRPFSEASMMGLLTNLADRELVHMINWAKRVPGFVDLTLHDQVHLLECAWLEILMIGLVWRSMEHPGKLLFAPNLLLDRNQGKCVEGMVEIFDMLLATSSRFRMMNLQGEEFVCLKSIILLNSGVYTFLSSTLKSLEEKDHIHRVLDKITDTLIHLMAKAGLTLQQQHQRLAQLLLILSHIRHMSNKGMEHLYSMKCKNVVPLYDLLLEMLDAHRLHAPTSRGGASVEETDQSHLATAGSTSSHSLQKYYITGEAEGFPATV
Sequence of Transcription factor Sp1 (Homo sapiens) (P08047 whole entry, looked up, the tested form may be a part): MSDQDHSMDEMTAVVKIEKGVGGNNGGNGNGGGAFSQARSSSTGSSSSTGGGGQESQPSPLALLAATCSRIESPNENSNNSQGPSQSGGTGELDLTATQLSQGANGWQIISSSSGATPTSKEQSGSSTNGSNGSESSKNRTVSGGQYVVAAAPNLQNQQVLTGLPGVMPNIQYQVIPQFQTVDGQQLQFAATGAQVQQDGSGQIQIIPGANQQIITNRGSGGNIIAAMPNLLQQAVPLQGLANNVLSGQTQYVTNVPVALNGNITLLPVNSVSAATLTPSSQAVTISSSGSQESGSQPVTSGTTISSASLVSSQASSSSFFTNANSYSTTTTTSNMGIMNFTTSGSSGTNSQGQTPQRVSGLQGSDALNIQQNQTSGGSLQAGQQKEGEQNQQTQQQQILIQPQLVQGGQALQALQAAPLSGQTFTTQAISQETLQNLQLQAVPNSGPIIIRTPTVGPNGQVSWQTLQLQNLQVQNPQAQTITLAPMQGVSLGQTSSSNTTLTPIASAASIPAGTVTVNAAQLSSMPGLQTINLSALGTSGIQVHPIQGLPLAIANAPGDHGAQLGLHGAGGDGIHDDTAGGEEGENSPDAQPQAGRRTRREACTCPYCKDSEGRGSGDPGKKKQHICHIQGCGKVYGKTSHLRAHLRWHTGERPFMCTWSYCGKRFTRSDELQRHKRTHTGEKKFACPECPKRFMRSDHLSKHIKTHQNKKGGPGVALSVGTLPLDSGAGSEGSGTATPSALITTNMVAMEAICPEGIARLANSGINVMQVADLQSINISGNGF
Sequence of Signal transducer and activator of transcription 3 (Homo sapiens) (P40763 whole entry, looked up): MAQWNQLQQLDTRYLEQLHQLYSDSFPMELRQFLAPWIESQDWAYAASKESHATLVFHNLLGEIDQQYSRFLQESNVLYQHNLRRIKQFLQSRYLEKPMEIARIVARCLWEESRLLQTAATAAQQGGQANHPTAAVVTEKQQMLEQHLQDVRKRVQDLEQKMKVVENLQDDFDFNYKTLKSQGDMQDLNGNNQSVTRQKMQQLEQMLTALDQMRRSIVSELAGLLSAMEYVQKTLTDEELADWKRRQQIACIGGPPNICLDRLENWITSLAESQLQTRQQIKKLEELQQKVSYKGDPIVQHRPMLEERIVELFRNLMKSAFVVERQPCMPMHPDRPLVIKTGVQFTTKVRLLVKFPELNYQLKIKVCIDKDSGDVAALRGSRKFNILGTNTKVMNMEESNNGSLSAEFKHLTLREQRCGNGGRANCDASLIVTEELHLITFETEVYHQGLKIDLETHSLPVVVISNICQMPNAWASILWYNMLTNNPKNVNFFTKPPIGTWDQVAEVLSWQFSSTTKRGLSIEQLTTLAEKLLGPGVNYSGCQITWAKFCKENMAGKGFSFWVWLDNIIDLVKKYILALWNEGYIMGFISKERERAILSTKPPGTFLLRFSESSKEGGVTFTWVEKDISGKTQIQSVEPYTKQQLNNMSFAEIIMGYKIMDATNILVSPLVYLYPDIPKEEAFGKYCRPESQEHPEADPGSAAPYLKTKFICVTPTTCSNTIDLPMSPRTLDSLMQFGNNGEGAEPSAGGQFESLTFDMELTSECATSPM
Sequence of Steroid hormone receptor ERR1 (Homo sapiens) (P11474 whole entry, looked up, the tested form may be a part): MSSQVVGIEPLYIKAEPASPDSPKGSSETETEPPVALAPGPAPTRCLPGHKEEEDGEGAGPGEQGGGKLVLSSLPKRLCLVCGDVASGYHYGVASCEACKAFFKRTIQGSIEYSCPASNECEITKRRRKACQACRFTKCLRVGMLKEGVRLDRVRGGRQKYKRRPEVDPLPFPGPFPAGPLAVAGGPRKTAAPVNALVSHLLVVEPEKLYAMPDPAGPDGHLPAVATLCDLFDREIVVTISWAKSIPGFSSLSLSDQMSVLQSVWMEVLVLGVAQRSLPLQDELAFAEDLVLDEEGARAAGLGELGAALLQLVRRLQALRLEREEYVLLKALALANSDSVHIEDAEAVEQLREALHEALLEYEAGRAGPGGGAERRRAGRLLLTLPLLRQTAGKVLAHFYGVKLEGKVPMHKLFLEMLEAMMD

Regarding `COC(=O)c1ccc(C=O)cc1`, the outcome in assay [1], in assay [2], in [3], in assay [4], in assay [5] and in assay [6] was inactive. Further, the compound was called inactive in assay [7], in [8], in assay [9], in assay [10], in [11] and in assay [12]. In addition, the result in assay [13], in assay [14], in assay [15], in assay [16], in assay [17] and in assay [18] was inactive.
For the compound `CCCCCCCCCCCCCCCCC`, the outcome in assay [1], in [2], in [4], in assay [5], in assay [6] and in [7] was inactive. For the same compound, the compound was called inactive in assay [8], in [9], in [10], in [19], in assay [11] and in assay [12]. For the same compound, the compound was called inactive in assay [13], in assay [14] and in [16]. Besides, in assay [3], the AC50 (usually the concentration giving half of the maximal activity seen) is 27.2 µM (active).
Take `O=C(O)C(F)(F)C(F)(F)C(F)(F)OC(F)(C(F)(F)F)C(F)(F)F`: the outcome in assay [1], in assay [2], in assay [5], in assay [6], in assay [7] and in assay [8] was inactive. In addition, the compound was called inactive in assay [9], in assay [10], in [11], in assay [12], in [14] and in assay [16]. The compound was classed as inactive in assay [17] and in assay [18]. The values for the AC50 in [3], in assay [4] and in [19] were 39.8 µM (active), 45.9 µM (active) and 285 µM (active), respectively.
For `CC(C)(C)C(=O)C1C(=O)c2ccccc2C1=O`, the AC50 in assay [1] is 27.8 µM (active); in assay [3], 13.9 µM (active); in assay [4], 59.7 µM (active); in [13] it was 42.2 µM (active). Besides, the compound was called inactive in assay [2], in assay [5], in assay [6], in assay [7], in [8] and in assay [9]. Besides, the compound was classed as inactive in [10], in [19], in [11], in [12], in assay [20] and in [14]. The outcome in assay [16] was inactive.
As to `CC1=CCC2C(=O)OC(=O)C2C1` (configuration not stated), the outcome in assay [1], in [2], in assay [3], in assay [4], in assay [5] and in assay [6] was inactive. The compound was classed as inactive in [7], in assay [8], in assay [9], in assay [10], in [19] and in [11]. Also, the call in [12], in [20], in assay [16] and in [17] was inactive.
Take `CC(C)OC(=O)COc1ccc(Cl)cc1Cl`: the result in assay [1], in assay [2], in assay [4], in assay [5], in [6] and in [7] was inactive. Besides, the call in assay [8], in assay [9], in assay [10], in assay [19], in [11] and in [12] was inactive. The result in assay [20], in assay [14], in assay [16] and in assay [18] was inactive. The AC50 in [3] is 68.8 µM (active).
Consider `OCC(F)(F)C(F)(F)C(F)(F)C(F)(F)C(F)(F)C(F)(F)CO`, for which the result in [1], in [2], in assay [4], in [5], in assay [6] and in assay [7] was inactive. Also, the call in [8], in [9], in assay [10], in assay [19], in assay [11] and in assay [12] was inactive. The call in assay [16] and in assay [17] was inactive. Moreover, the AC50 was 70.6 µM (active) in assay [3] and 0.0538 µM (active) in assay [14].
